Hits are enriched below; roughly 7% of the tested compounds scored in any of these assays.
ATXN viability = cell viability loss in ATXN counter-screen | S2 cells (HEK-293 line with an ATXN2-luciferase reporter) viability, CellTiter-Fluor protease fluorescence, 24 h | Potency, µM (series often up to 56.7 µM), usual class: cytotoxic | hit rate 0.49% among 400,000; note: nearly all actives have a fitted effect of over 40% in size
D3 ag = activates the human D3 dopamine receptor. D3R DiscoveRx beta-arrestin cells, luminescence, 90 min. max activation, %. hit rate 0.58% among 410,000; in the data active = max activation above about 30%
Target sequence (P35462 whole entry, looked up): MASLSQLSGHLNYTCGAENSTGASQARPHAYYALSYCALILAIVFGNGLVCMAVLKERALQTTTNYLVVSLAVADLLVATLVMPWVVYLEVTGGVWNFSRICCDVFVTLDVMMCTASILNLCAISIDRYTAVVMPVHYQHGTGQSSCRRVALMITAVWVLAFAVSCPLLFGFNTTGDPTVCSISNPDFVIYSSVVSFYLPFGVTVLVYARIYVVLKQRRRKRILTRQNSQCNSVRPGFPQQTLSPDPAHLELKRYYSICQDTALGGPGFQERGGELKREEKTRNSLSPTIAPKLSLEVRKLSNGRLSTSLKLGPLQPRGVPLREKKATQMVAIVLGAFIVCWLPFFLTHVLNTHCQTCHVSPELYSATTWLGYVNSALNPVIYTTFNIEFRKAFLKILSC
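Agonist mode: compounds and dopamine controls were applied to plated cells for 90 min at 37 degrees C after an overnight attachment at 1500 cells/well. Luminescent read-out followed 30 - 60 minutes at room temperature with DiscoveRx detection reagent.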
IL1B secr inh = blocks inflammasome-driven IL-1 beta release; hit rate 4.7% among 360,000; THP-1 LPS/ATP IL-1B secretion, AlphaLISA, 16 h; hits give low values; activity change, % at 57.5 µM; in the data active = activity change below about -50%; inconclusive = mostly about -30% to -49%
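Secreted IL-1B measured by AlphaLISA bead assay after 16 h compound exposure of THP-1 cells; compounds (final up to 57.5 uM) added 1 h before LPS (250 ng/mL) and ATP (1.25 mM) stimulation; lower signal means less secretion.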
Integrin act MD = activates integrin-mediated alleviation for muscular dystrophy; hit rate 0.064% among 350,000; Potency, µM (doses to about 38.3 µM), actives largely listed as activators; alpha7betagal myoblasts, beta-gal FDG fluorescence, 48 h; note: nearly all actives have a fitted effect of over 60% in size
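Alpha7betagal+/- myoblasts (passage 13) were plated 16-24 hr, then exposed to compounds (1:260 dilution of DMSO stock) for 48 hours at 37C. After MPER lysis, β-galactosidase reporter activity was read as FDG fluorescence (ex 480/em 540) after 30 minutes.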
D3 antag = D3 dopamine receptor (human) antagonism; P35462; D3R cells, DiscoveRx beta-arrestin luminescence, antagonist mode; hits give low values; max response, negative = inhibition, %; hit rate 2.5% among 360,000; in the data active = max response below about -50%; inconclusive = no clear call, values can overlap the other calls
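Cells expressing the human receptor were seeded at 1500 cells/well, incubated overnight at 37 degrees C in 5% CO2, then exposed to library compounds with dopamine controls for 90 minutes at 37 degrees C before luminescent detection.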
ATXN2 expr inh = inhibitors of ATXN2 expression. HEK-293 ATXN2-luciferase reporter, luminescence, 24 h. Potency, µM (series often up to 57 µM), most hits filed as inhibitors. hit rate 0.72% among 360,000. AID 1745845; note: nearly all actives have a fitted effect of over 55% in size
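qHTS (up to 57 uM final) was run with 24 h compound exposure of reporter cells at 37 °C. Each well was multiplexed: SteadyGlo luminescence measured ATXN2-luciferase expression after a fluorogenic Gly-Phe-AFC viability readout (25 uM final).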
Of the large screens only hits and unclear results are named; the others gave an inactive call. Unless noted, calls come from the whole dose curve; as a rule, active = well fitted curve in the direction sought with a large enough effect; inconclusive = small, poorly fitted or top-dose-only effect, or another doubt; inactive = no such curve, though single readings can be large; an effect the other way counts as inactive or inconclusive.

Cc1ccc(-c2cccc(C(=O)NCc3ccccc3)n2)c2ccccc12	D3 antag -59
Cc1ccc(-n2c(SCC(=O)N3CCOCC3)nnc2-c2ccncc2)cc1	D3 antag -76
COC(=O)C(Cc1ccccc1)NC(=O)c1cccc(S(=O)(=O)N(C)C)c1 (stereo not drawn)	IL1B secr inh -89
Cn1c(NCc2c[nH]c3ccccc23)nc2ccccc21	IL1B secr inh -91.9
CC1(C)Cc2c(cnn2-c2ccc(F)cc2)C(NC(=O)CCC(F)(F)F)C1 (stereo not drawn)	none
COc1ccc(CC2(CO)CCN(Cc3cccc(OC)c3OC)CC2)cc1	none
O=C(OCc1cc([N+](=O)[O-])cc2c1OCOC2)c1ccc2ccccc2n1	none
Cc1ccc(NNC(=O)C(O)(c2cccc(C(F)(F)F)c2)c2cccc(C(F)(F)F)c2)cc1	IL1B secr inh -96.9
O=C(CSc1ncnc2sc(-c3ccccc3)cc12)NC1CCS(=O)(=O)C1 (stereo not drawn)	ATXN viability inconclusive, IL1B secr inh -66, ATXN2 expr inh inconclusive
COc1ccc(-c2cc(C(=O)N3CCN(c4ccccc4)CC3)no2)cc1	IL1B secr inh -53
COc1ccc(Cl)cc1C(Nc1cccnc1)c1ccc2cccnc2c1O (stereo not drawn)	IL1B secr inh -66, D3 antag inconclusive, ATXN2 expr inh inconclusive
C[C@H](CO)N1C[C@H](C)[C@H](CN(C)S(C)(=O)=O)Oc2c(cccc2N(C)C)C1=O	none
CC(=O)c1ccc(NC(=S)Nc2cccc3ccccc23)cc1	none
COc1ccc2nc3sc(C(=O)NCCN4CCc5ccccc5C4)cc3cc2c1	D3 antag -67.7
CC(=O)N(Cc1cccnc1)c1nc2cc(C)cc(C)c2s1	none (no result: ATXN viability, IL1B secr inh, Integrin act MD, D3 antag, ATXN2 expr inh)
Brc1ccc(-c2csc(/N=C/N3CCCC3)n2)cc1	IL1B secr inh -90
O=C1c2ccccc2C(=O)c2c1cccc2N(CCO)CCO	ATXN viability inconclusive
COc1ccc(/C=C/C(=O)c2ccc3c(c2)OCO3)cc1OC	IL1B secr inh inconclusive
Cc1cc(C)c2[nH]c(=O)c(CN(Cc3ccco3)C(=O)C3CCCO3)cc2c1 (stereo not drawn)	none
CS(=O)(=O)c1ccc(C(=O)NCCN2C(=O)S/C(=C\c3cccnc3)C2=O)cc1[N+](=O)[O-]	IL1B secr inh -98.0 (no result: ATXN viability, ATXN2 expr inh)
O=Cc1ccc2ccc3cccnc3c2n1	IL1B secr inh inconclusive
COc1ccc(-c2nnc(NC(=O)c3ccc(S(=O)(=O)N4COCC4(C)C)cc3)o2)cc1	D3 antag -65, ATXN2 expr inh inconclusive
COc1cc(/C=C(\C#N)C(=O)N2CCOCC2)ccc1OCc1ccccc1	none
O=C(c1ccco1)N1CCN(C(=O)c2cc3sccc3n2Cc2ccccc2)CC1	none
Cn1ncc2c(NNC(=O)c3ccccc3Cl)ncnc21	none
CCNC(=O)N1CCN(CCCC(c2ccc(F)cc2)c2ccc(F)cc2)CC1	ATXN viability inconclusive, D3 antag -114, ATXN2 expr inh inconclusive (no result: Integrin act MD)
COCCNC(=O)c1ccc(-n2c(-c3ccccc3)cc3c2CCC(C)C3)cc1 (stereo not drawn)	none (no result: ATXN viability, IL1B secr inh, Integrin act MD, D3 antag, ATXN2 expr inh)
CC(=O)c1cccc(NS(=O)(=O)c2ccc(N/C=C/C(=O)c3ccc(F)cc3)cc2)c1	IL1B secr inh -76
CN(C)c1ccc(-c2ccnc3c2CC(C)(C(=O)NCc2cccc(Cl)c2)O3)cc1 (stereo not drawn)	IL1B secr inh inconclusive, ATXN2 expr inh inconclusive (no result: Integrin act MD)
CC1=NNC(=O)C1CCC(=O)N/N=C/C=C/c1ccccc1 (stereo not drawn)	none
Oc1ccccc1N=Nc1ccccc1O	ATXN viability 0.89µM (no result: ATXN2 expr inh)
N/C(CC(=O)Nc1cc(C(F)(F)F)ccc1Cl)=N\O	none (no result: ATXN2 expr inh)
COc1ccc2c(C)cc(Sc3nnnn3-c3ccccc3)nc2c1	IL1B secr inh -95
CCOC(=S)SCc1cn2ccccc2n1	IL1B secr inh inconclusive
O=C(CN1CCOCC1)NCc1cc([N+](=O)[O-])ccc1O	ATXN viability inconclusive, Integrin act MD 13µM
Nc1nonc1C(=O)NCCNCc1ccccc1OCc1ccc(F)cc1	ATXN2 expr inh inconclusive
Cc1nc(NC2=NCN(CCCN3CCOCC3)CN2)nc2c(C)cccc12	ATXN viability inconclusive, IL1B secr inh -61, ATXN2 expr inh inconclusive
O=c1c2ccccc2c(C=NCCCN2CCOCC2)c(O)n1Cc1ccccc1	none
Nc1c(S(=O)(=O)c2cccs2)c2nc3ccccc3nc2n1/N=C/c1cccc(O)c1	IL1B secr inh -80, ATXN2 expr inh inconclusive (no result: ATXN viability)
NC(Cc1ccc(C(F)(F)F)cc1)c1csc(Nc2cc(NCc3ccco3)ncn2)n1 (stereo not drawn)	ATXN viability 25µM, IL1B secr inh inconclusive, ATXN2 expr inh 14µM (no result: Integrin act MD)
O=C(N/N=C/c1c[nH]c2ccccc12)c1cccc([N+](=O)[O-])c1	D3 antag inconclusive
Cc1cccc(Nc2cc(C)nc3ccccc23)c1	IL1B secr inh -91
O=C(NCc1ccccc1)C1CCN(S(=O)(=O)c2cccc3cccnc23)CC1	none
CCCCCCCCCCOC(=O)Cn1c(COc2ccc(Cl)cc2)[n+](C)c2ccccc21	IL1B secr inh -72 (no result: ATXN viability, ATXN2 expr inh)
Cc1onc(-c2ccccc2)c1C(=O)Nc1sc2c(c1C#N)CCC2	ATXN2 expr inh inconclusive
CCOC(=O)c1c(NC(C)=O)sc2c1CCC(C=O)=C2Sc1ccccc1	IL1B secr inh -100, D3 antag -58, ATXN2 expr inh 28µM (no result: ATXN viability)
Cc1ccc([N+](=O)[O-])cc1NC(=O)CN1CCCCC1	D3 antag -78
Cc1ccccc1-n1c(SCc2cccc(F)c2)nc2[nH]ncc2c1=O	IL1B secr inh -74
Cc1ccc(C(=O)N/N=C/c2ccc(-c3cccc(Cl)c3)o2)cn1	none
Clc1ncc(CN2CCN(c3ccccc3)CC2)s1	D3 ag 39
CC(CN1CCCCC1)OC(=O)/C=C/c1ccccc1 (stereo not drawn)	D3 antag -61.2
CCc1nnc(NC(=O)CCC(=O)N2CCN(CCOc3ccc(C)cc3)CC2)s1	D3 ag 45
COc1cccc(NC(=O)CSc2nnc(NC(=O)C3CC3)s2)c1	D3 antag -57
Cc1ccc(SCc2cc(=O)[nH]c(Nc3nc(C)c4ccc(C)cc4n3)n2)cc1	D3 antag inconclusive
CC(C)NC[C@@H](C(=O)N1CCN(c2ncnc3c2[C@H](C)C[C@H]3O)CC1)c1ccc(Cl)cc1	ATXN2 expr inh 19µM (no result: ATXN viability, D3 ag, IL1B secr inh, Integrin act MD, D3 antag)

Screening data as filed in PubChem.
